# Results published in ChEMBL document CHEMBL1961873, “Compounds: GSK PKIS; Assays: Nanosyn kinase panel” (2012).
# How the values were obtained:
# [1] = target: T1, Tyrosine-protein kinase receptor TYRO3 (Homo sapiens) (UniProt Q06418); settings: at 1 µM
# T1 sequence (whole entry): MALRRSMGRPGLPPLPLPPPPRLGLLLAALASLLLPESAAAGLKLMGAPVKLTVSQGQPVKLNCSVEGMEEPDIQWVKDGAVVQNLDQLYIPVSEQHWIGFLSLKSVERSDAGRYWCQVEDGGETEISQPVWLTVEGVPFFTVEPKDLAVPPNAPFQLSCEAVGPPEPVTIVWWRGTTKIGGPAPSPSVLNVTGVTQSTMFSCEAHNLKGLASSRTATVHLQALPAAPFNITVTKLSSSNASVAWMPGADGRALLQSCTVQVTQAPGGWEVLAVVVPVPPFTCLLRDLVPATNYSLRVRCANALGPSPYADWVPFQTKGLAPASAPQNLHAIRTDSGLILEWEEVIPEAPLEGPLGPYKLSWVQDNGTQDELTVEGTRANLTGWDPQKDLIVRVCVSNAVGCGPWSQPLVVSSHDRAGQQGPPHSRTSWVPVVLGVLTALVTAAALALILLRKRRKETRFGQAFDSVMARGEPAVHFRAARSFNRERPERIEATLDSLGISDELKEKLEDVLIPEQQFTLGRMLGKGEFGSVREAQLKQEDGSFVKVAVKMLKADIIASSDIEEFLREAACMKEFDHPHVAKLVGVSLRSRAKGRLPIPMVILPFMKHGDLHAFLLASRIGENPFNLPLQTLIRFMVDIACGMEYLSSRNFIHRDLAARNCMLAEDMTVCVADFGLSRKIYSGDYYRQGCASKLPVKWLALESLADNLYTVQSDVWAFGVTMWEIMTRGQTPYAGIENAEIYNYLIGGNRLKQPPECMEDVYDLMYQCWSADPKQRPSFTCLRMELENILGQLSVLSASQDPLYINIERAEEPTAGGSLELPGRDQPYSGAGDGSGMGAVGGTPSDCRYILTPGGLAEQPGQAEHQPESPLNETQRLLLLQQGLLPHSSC
# [2] = target: Tyrosine-protein kinase Yes (Homo sapiens) (UniProt P07947); settings: at 0.1 µM
# [3] = target: Tyrosine-protein kinase Yes (Homo sapiens) (UniProt P07947); settings: at 1 µM
# [4] = target: T2, Tyrosine-protein kinase ZAP-70 (Homo sapiens) (UniProt P43403); settings: at 0.1 µM
# T2 sequence (whole entry): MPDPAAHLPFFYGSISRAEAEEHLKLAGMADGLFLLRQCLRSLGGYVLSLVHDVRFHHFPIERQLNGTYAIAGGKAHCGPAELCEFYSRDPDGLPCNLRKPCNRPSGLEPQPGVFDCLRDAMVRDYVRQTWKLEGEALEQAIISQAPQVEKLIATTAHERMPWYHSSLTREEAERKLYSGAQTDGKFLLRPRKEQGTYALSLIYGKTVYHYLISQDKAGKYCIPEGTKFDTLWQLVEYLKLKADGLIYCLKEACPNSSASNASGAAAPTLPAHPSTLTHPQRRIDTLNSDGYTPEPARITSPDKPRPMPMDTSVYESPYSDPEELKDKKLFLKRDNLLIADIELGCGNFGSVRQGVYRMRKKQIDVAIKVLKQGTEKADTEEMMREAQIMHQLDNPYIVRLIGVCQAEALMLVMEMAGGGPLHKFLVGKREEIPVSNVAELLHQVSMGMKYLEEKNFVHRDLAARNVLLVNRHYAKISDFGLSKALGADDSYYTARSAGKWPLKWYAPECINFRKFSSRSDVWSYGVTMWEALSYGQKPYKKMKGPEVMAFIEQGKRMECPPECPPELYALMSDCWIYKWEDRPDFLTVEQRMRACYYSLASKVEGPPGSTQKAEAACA
# [5] = target: T2, Tyrosine-protein kinase ZAP-70 (Homo sapiens); settings: at 1 µM
# [6] = target: Serine/threonine-protein kinase B-raf (Homo sapiens) (UniProt P15056); settings: at 0.1 µM
# [7] = target: Serine/threonine-protein kinase B-raf (Homo sapiens) (UniProt P15056); settings: at 1 µM
# [8] = tested on: Serine/threonine-protein kinase B-raf (Homo sapiens), P15056 [V600E]; settings: at 0.1 µM
# [9] = tested on: Serine/threonine-protein kinase B-raf (Homo sapiens), P15056 [V600E]; settings: at 1 µM
# [10] = target: RAF proto-oncogene serine/threonine-protein kinase (Homo sapiens) (UniProt P04049); settings: at 0.1 µM;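 note: values are mean CRAF kinase inhibition from profiling of the GSK Published Kinase Inhibitor Set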
# Sequence of RAF proto-oncogene serine/threonine-protein kinase (Homo sapiens) (P04049 whole entry): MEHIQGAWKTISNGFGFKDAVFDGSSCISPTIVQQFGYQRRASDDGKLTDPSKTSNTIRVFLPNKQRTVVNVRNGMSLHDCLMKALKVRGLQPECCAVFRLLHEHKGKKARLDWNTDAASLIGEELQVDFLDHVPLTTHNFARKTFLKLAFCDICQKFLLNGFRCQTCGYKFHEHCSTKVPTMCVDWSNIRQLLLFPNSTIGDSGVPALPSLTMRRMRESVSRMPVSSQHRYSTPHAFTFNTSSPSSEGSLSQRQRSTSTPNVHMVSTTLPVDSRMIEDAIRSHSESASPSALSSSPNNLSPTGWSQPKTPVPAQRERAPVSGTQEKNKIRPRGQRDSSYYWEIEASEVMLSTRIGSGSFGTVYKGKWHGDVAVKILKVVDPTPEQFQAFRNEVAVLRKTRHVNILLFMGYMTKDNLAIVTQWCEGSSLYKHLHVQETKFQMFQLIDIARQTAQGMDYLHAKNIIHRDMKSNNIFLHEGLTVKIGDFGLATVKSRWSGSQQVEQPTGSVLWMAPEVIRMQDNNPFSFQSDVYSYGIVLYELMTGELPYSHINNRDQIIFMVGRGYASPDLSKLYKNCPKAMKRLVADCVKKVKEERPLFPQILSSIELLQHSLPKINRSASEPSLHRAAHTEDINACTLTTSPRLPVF
# Sequence of Serine/threonine-protein kinase B-raf (Homo sapiens) (P15056 whole entry): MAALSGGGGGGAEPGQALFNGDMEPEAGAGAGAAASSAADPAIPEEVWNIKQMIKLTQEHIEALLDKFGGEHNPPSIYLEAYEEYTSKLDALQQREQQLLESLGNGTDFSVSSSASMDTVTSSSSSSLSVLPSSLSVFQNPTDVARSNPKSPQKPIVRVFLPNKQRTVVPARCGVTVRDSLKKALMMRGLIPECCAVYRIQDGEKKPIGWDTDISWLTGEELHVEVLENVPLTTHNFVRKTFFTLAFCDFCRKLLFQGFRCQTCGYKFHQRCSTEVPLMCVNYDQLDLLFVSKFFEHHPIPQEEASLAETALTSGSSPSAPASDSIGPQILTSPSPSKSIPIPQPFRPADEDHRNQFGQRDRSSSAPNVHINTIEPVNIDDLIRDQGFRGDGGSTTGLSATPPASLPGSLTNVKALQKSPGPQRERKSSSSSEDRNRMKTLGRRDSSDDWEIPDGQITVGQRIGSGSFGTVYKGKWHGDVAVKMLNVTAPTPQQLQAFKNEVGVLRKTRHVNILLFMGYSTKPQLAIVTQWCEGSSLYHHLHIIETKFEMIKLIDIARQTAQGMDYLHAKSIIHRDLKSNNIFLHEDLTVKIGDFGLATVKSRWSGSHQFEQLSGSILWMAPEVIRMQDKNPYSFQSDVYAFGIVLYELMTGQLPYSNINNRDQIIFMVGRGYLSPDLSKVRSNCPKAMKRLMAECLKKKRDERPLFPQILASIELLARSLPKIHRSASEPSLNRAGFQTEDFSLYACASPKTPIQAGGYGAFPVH
# Sequence of Tyrosine-protein kinase Yes (Homo sapiens) (P07947 2-543 limits assumed): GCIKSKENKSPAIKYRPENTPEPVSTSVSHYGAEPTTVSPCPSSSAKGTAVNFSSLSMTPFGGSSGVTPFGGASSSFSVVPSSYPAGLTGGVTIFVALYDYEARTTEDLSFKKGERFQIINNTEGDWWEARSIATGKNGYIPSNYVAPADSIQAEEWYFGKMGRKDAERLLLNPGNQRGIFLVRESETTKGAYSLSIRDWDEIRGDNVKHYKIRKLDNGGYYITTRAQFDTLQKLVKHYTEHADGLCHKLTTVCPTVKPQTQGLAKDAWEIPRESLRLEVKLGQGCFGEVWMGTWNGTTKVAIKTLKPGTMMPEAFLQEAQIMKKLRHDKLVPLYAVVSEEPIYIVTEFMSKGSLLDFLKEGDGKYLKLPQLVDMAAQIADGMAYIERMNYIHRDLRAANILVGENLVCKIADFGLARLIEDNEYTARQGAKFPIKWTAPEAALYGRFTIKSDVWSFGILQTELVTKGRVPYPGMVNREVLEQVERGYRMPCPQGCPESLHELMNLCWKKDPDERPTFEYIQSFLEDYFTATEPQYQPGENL
# Sequence of Serine/threonine-protein kinase B-raf (Homo sapiens), P15056 [V600E] (P15056 whole entry V600E): as the sequence (P15056 whole entry) above, with V600E counted along it
Compound,inhibition [1],inhibition [2],inhibition [3],inhibition [4],inhibition [5],inhibition [6],inhibition [7],inhibition [8],inhibition [9],inhibition [10]
[O-][S+]1CCN(Cc2ccc(-c3ccc4ncnc(Nc5ccc(OCc6cccc(F)c6)c(Cl)c5)c4c3)o2)CC1,18.8%,6.03%,21.1%,0.38%,3.57%,6.54%,8.02%,5.36%,5.17%,-0.6%
N#Cc1c(NC(=O)CN2CCOCC2)sc2c1CCCC2,3.91%,3.9%,3.95%,1.13%,-1.02%,5.62%,6.96%,5.95%,4.84%,4.41%
CS(=O)(=O)CCNCc1coc(-c2ccc3ncnc(Nc4ccc(OCc5ccccc5)cc4)c3c2)c1,2.91%,4.14%,26.2%,1.16%,2.06%,3.09%,6.31%,3.49%,3.25%,2.12%
FC(F)(F)c1cccc(-c2nn3ncccc3c2-c2ccnc(Nc3ccc4c(c3)OCCO4)n2)c1,22.9%,32.1%,82.8%,2%,3.05%,2.88%,6.42%,1.76%,7.02%,-1.62%
c1ccc(COc2ccc(Nc3ncnc4ccc(-c5ccco5)cc34)cc2)cc1,1.86%,3.28%,13.1%,-2.15%,0.17%,1.52%,1.99%,2.01%,3.23%,11.2%
O=C(O[C@H]1CN[C@H](C#Cc2cc3ncnc(Nc4ccc(Cc5ccccc5)cc4)c3s2)C1)N1CCOCC1,0.43%,7.04%,38.8%,-0.2%,2.04%,3.95%,4.23%,3.02%,3.28%,-1.64%
c1ccc(-c2nc3n(c2-c2ccc4c(c2)OCO4)CCC3)nc1,1.8%,1.3%,3.94%,4.17%,1.94%,2.61%,2.48%,2.01%,3.56%,-0.19%
COC(=O)Nc1nc2ccc(Oc3ccc(NC(=O)Nc4cccc(Cl)c4)cc3)cc2[nH]1,11%,0.67%,2.42%,0.78%,2.42%,6.07%,17.1%,6.79%,15.1%,-4.01%
COC(=O)Nc1nc2ccc(S(=O)(=O)c3ccc(NC(=O)Nc4cc(C(F)(F)F)ccc4F)cc3)cc2[nH]1,2.45%,1.97%,-2.4%,2.44%,3.21%,3.07%,3.12%,3.61%,4.39%,-1.21%
CCn1c(-c2nonc2N)nc2cnc(Oc3cccc(NC(=O)c4ccc(N(C)C)cc4)c3)cc21,0.87%,0.93%,2.45%,1.81%,2.72%,1.95%,5.71%,2.62%,6.32%,0.85%
CCn1c(-c2nonc2N)nc2c(C#CC(C)(C)O)nc(OC[C@H](N)c3ccccc3)cc21,1.88%,2.49%,7.77%,0.59%,-2.5%,1.18%,5.43%,1.68%,2.41%,-2.29%
CC(C)COC(=O)c1ccc2c(c1)/C(=C/Nc1ccc(S(N)(=O)=O)cc1)C(=O)N2,17%,0.49%,22.1%,-2.35%,1.21%,2.66%,32.8%,1.68%,34%,-3.89%
NC(=O)c1sc(-n2cnc3ccc(C(F)(F)F)cc32)cc1OCc1ccccc1Br,2.95%,2.93%,6.95%,2.64%,2.31%,6.14%,7.4%,5.99%,6.42%,-1.07%
Fc1ccc(-c2cc(-c3c[nH]nc3-c3ccccn3)ccn2)cc1,5.06%,5.64%,9.04%,2.71%,2.35%,6.7%,8.05%,9.04%,6.61%,0.68%
N#Cc1c(NC(=O)c2ccc(F)cc2)sc2c1CCCC2,2.87%,0.59%,4.07%,1.26%,2.47%,1.72%,3.03%,1.04%,2.86%,-3.13%
COc1ccc(CNC(=O)c2ccc(-c3cc(-c4nnc(C)o4)ccc3C)cc2)cc1,4.48%,-0.74%,7.13%,2.69%,2.94%,0.94%,-0.29%,1.06%,1.01%,1.48%
CCn1c(-c2nonc2N)nc2ccccc21,0.63%,-0.03%,-1.08%,1%,-0.17%,3.74%,4.94%,3.64%,4.52%,2.9%

Compound,inhibition [1],inhibition [2],inhibition [3],inhibition [4],inhibition [5],inhibition [6],inhibition [7],inhibition [8],inhibition [9],inhibition [10]
O=S(=O)(CCNCc1ccc(-c2ccc3ncnc(Nc4ccc(OCc5cccc(F)c5)c(Cl)c4)c3c2)o1)c1ccccc1,3%,3.79%,7.66%,2.6%,1.7%,8.76%,8.78%,6.36%,6.18%,1.16%
COc1ccc2c(-c3ccnc(Nc4cccc(OC(F)(F)F)c4)n3)cnn2n1,7.73%,2.47%,6.34%,0.87%,3.62%,6.94%,7.89%,5.16%,6.12%,1.54%
CCN(CC)S(=O)(=O)c1ccc(OC)c(Nc2ncc(-c3ccccc3)o2)c1,45.8%,24.2%,58.6%,2.08%,-0.02%,0.42%,0.29%,-0.35%,0.01%,0.35%
COc1ccc(-c2cc(-c3c[nH]nc3-c3ccccn3)ccn2)cc1,4.46%,3.5%,7.41%,1.69%,2.09%,7.54%,6.98%,7.82%,6.42%,0.24%
CS(=O)(=O)CCNCc1ccc(-c2ccc3ncnc(Nc4ccc(OCc5ccccc5)c(C(F)(F)F)c4)c3c2)o1,6.25%,2.85%,7.92%,0.47%,2.41%,5.9%,4.19%,3.97%,3%,1.81%
CCn1c(-c2nonc2N)nc2c(C#CC(C)(C)O)ncc(OC3CCNCC3)c21,2.44%,1.38%,5.89%,0.49%,1.77%,3.57%,6.35%,4.12%,3.02%,8.75%
CNC(=O)c1cccc(C#Cc2cncnc2Nc2ccc(OCc3cccc(F)c3)c(Cl)c2)c1,1.74%,2.71%,4.41%,2.49%,-0.96%,0.05%,2.22%,0.09%,1.59%,2.66%
COc1cc2ncn(-c3cc(OCc4ccccc4C(F)(F)F)c(C(=O)N(C)C)s3)c2cc1OC,2%,0.64%,6.88%,1.79%,1.15%,-0.22%,1.2%,-0.77%,2.51%,0.38%
CCOc1ccc2c(-c3ccnc(Nc4cccc(C(F)(F)F)c4)n3)cnn2n1,2.7%,0.08%,3.08%,0.89%,2.78%,3.46%,1.64%,3.04%,0.8%,-2.28%
COc1cc(/C=N/Nc2ncnc3[nH]ncc23)ccc1O,26.6%,16.4%,58%,0.75%,7.51%,5.39%,8.88%,4.62%,8.2%,4.83%
CNC(=O)c1cncc(/C=C/c2ccccc2Cl)c1,2.53%,3.64%,7.95%,1.79%,1.12%,-0.63%,0.08%,-0.33%,0.71%,0.74%
CNC(=O)c1cc(-c2ccc(F)cc2)cc(-c2ccc(S(=O)(=O)N3CCCC3)cc2)c1N,1.73%,2.18%,3.44%,-0.4%,-0.59%,3.72%,3.4%,3.04%,3.6%,0.46%
Cc1cccc(Nc2ncc(-c3ccccc3)o2)c1,4.61%,0.94%,11.3%,1.66%,1.24%,2.32%,6.08%,3.58%,3.05%,0.64%
COc1cc(Nc2nccc(Nc3ccc4c(C)n[nH]c4c3)n2)cc(OC)c1OC,27.9%,28.4%,70.7%,9.11%,32.7%,1.16%,9.2%,2.09%,7%,-7.99%
COc1cc2c(cc1Nc1nc(Nc3ccsc3C(N)=O)c3cc[nH]c3n1)N(C(=O)CN(C)C)CCC2(C)C,18.6%,2.57%,0.61%,2.36%,14.9%,6.5%,14.9%,7.15%,14%,1.55%
CC(=O)Nc1cccc(C#Cc2cncnc2Nc2ccc(OCc3cccc(F)c3)c(Cl)c2)c1,0.81%,1.2%,1.7%,3.59%,6.95%,1.95%,1.44%,1.85%,2.03%,2.77%
